The record followed here is PubChem BioAssay (Tox21).

Results filed as inconclusive are left out. Calls of active or inactive are those of the source. Unless noted, calls come from the whole dose curve; as a rule, active = well fitted curve in the direction sought with a large enough effect in the repeat runs; inconclusive = weak or mixed curves; inactive = no such curve, though single readings can be large; an effect the other way counts as inactive or inconclusive.

The nature of test [1]: qHTS assay for small molecule agonists of the p53 signaling pathway (AID 651631; calls by dose curve; note: nearly all actives have a fitted effect of over 15% in size). The method in brief:
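We treat p53RE-bla HCT-116 cells with compounds for 16 h at 37 °C, add LiveBLAzer B/G FRET substrate for 2 h at room temperature, and measure fluorescence intensity.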
(In general: Quantitative high-throughput screening tests each substance at several concentrations.)

Test [2] can be described thus: qHTS assay for small molecules that induce genotoxicity in human embryonic kidney cells expressing luciferase-tagged ATAD5 (AID 651632). Note: nearly all actives have a fitted effect of over 15% in size. The method in brief: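 Increased luciferase signal from ATAD5-tagged reporter cells indicates DNA-damage-driven ATAD5 induction. HEK293T cells are treated for 16 hr at 37C before detection with Amplite.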
Test [3] can be described thus: qHTS assay for small molecules that induce genotoxicity in human embryonic kidney cells expressing luciferase-tagged ATAD5 - cell viability (AID 651634; calls by dose curve; note: nearly all actives have a fitted effect of over 25% in size). The method in brief: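 Cytotoxicity counterscreen in HEK293T cells bearing an ATAD5-luciferase reporter: live-cell protease activity measured by CellTiter-Fluor fluorescence after 15.5 hr compound exposure.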
Test [4] in a line: qHTS assay for small molecule disruptors of the mitochondrial membrane potential - cell viability (AID 720634; calls by dose curve;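 note: human HepG2 liver cancer cells; series mostly up to about 83 µM; nearly all actives have a fitted effect of over 20% in size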). The method in brief:
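After overnight attachment at 37 C, HepG2 cells received compound or DMSO vehicle for 1 hr. Viability is then taken from ATP-driven luminescence following a 30 min room-temperature CellTiter-Glo step.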

A short description of test [5]: qHTS assay to test for compound auto fluorescence at 590 nm (red) in HepG2 cells (AID 720674). The method in brief: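 Fluorescence at 590 nm emission following 540 nm excitation was recorded from HepG2 wells one hour after compound transfer, with DMSO-only wells as vehicle and Rose Bengal sodium equivalency as the scale.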
Test [6] in a line: qHTS assay to test for compound auto fluorescence at 535 nm (green) in HepG2 cells (AID 720675).
Test [7] in a line: qHTS assay to test for compound auto fluorescence at 460 nm (blue) in HEK293 cells (AID 720678). The method in brief:
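HEK293, 2,000 cells/well, 10% dialyzed FBS; attach 4-5 hr 37C; pin compound or DMSO; o/n 37C/5% CO2; fluorescence 405/460 nm; triamterene-equivalent units.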

Test [8] can be described thus: qHTS assay for small molecule agonists of the p53 signaling pathway - cell viability (AID 651633; calls by dose curve;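 note: p53RE-bla HCT reporter cells with a stable beta-lactamase p53 reporter; series mostly up to about 83 µM; nearly all actives have a fitted effect of over 30% in size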). The procedure, abridged: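 p53RE-bla cells were treated with compound for 16 hours at 37 C. Cytotoxicity was then measured as CellTiter-Glo luminescence after 30 min at room temperature.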
Test [9] is described as follows: qHTS assay for small molecule disruptors of the mitochondrial membrane potential (AID 720635). Note: potency is the fitted concentration of half-maximal effect. The method in brief: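 HepG2 cells exposed to compound 1 hr at 37C, then Mito-MPS dye 30 min. Ratio read of aggregate (540/590 nm) versus monomer (490/535 nm) fluorescence.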
Test [10] in a line: qHTS assay to test for compound auto fluorescence at 590 nm (red) in HEK293 cells (AID 720679). The procedure, abridged:
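Intensity at 540nm excitation and 590nm emission is reported as Rose Bengal sodium-equivalent autofluorescence. Measurements followed overnight exposure (37C, 5% CO2) of HEK293 cells, 2,000 per well, to 23 nL compound.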

For the compound `Brc1ccc(Br)c(Br)c1`, the compound was classed as inactive in [1], in [2], in [5], in test [6] and in test [7]. For the same compound, the Potency entry in test [3] and in [4] was “inactive” throughout.
Regarding `CCNc1cccc(C)c1`, the call in test [1], in test [8], in test [5], in test [6] and in [7] was inactive. Further, the Potency result in test [3], in [4] and in test [9] was “inactive” each time.
For `CCNC(=S)NCC`, the result in test [1], in test [2], in test [8], in [5], in test [6] and in [7] was inactive. For the same compound, in [10], the compound was classed as inactive. The Potency entry in [3], in test [4] and in test [9] was “inactive” throughout.
`CC(CCO)CC(C)(C)C` (stereo not drawn): the result in [1], in test [2], in [8], in test [5], in test [6] and in [7] was inactive. Further, in [10], the compound was called inactive. The Potency result in test [3], in test [4] and in test [9] was “inactive” each time.
As for `O=C(OCC1CCC2OC2C1)C1CCC2OC2C1` (stereo not drawn), the compound was classed as inactive in [1], in test [2], in [5] and in test [6]. The Potency entry in test [3], in test [4] and in test [9] was “inactive” throughout.
Turning to `CC(C)CC(=O)CC(C)CC(C)C` (stereo not drawn), the outcome in [1], in [5], in test [6] and in test [7] was inactive. The Potency result in test [3], in test [4] and in [9] was “inactive” in each case.
On to `CCO[Si](CCCN)(OCC)OCC`, for which the result in test [1], in [8], in test [5], in test [6] and in test [7] was inactive. In addition, the Potency entry in [3], in test [4] and in test [9] was “inactive” throughout.
As for `CSc1ccc(Cl)cc1`, the compound was classed as inactive in [1], in test [8], in [5], in [6], in [7] and in [10]. Besides, the Potency entry in test [3], in test [4] and in test [9] was “inactive” each time.
For `COC(=O)CCCC(=O)OC`, the compound was classed as inactive in test [1], in [2], in test [8], in test [5], in test [6] and in [7]. Moreover, the compound was classed as inactive in test [10]. For the same compound, the Potency result in test [3] is “inactive”.
With `CC(C)OC(=O)COc1ccc(Cl)cc1Cl`, the compound was classed as inactive in test [1], in test [8], in [5] and in test [6]. For the same compound, the Potency entry in [3], in test [4] and in [9] was “inactive” throughout.
Turning to `c1ccc2c(c1)Cc1ccccc1-2`, the outcome in [1], in test [2], in test [8], in test [5], in [6] and in test [7] was inactive. Moreover, the outcome in test [10] was inactive. The Potency entry in [3], in [4] and in test [9] was “inactive” each time.
As for `C=CC[N+](C)(C)CC=C`, the call in test [1], in test [8], in test [5], in test [6] and in test [10] was inactive. For the same compound, the Potency entry in test [3], in [4] and in test [9] was “inactive” throughout.
`CCCCCCCC=O`: the result in test [1], in [2], in test [8], in test [5] and in test [6] was inactive. Moreover, the Potency result in test [3] and in [4] was “inactive” each time.
Regarding `OCc1cccc(Oc2ccccc2)c1`, the outcome in test [2], in [8], in test [5] and in test [6] was inactive. Besides, the Potency entry in test [3] and in [4] was “inactive” in each case. Also, the Potency in [9] was 54.5 µM (active).
For the compound `CCCCOC(=O)c1ccc(N)cc1`, the compound was called inactive in test [1], in [5], in test [6] and in [10]. Besides, the Potency entry in test [3], in test [4] and in test [9] was “inactive” each time.
In the case of `CN(C)CCOC(=O)COc1ccc(Cl)cc1`, the compound was called inactive in [2], in test [8], in test [5], in test [6], in test [7] and in [10]. For the same compound, the Potency entry in [3] and in [4] was “inactive” in each case.
On to `CC(=O)c1ccc(O)cc1`, for which the call in test [2], in test [8], in [5], in test [6] and in [10] was inactive. Besides, the Potency result in [3], in [4] and in test [9] was “inactive” in each case.
In the case of `CCCCC(C=O)CC` (stereo not drawn), the compound was called inactive in test [2], in test [8], in test [5], in test [6], in test [7] and in test [10]. Besides, the Potency result in [3], in [4] and in test [9] was “inactive” throughout.
`C=CC(=O)OCCC(=O)O`: the compound was called inactive in test [2], in test [5] and in test [6]. The Potency entry in test [3], in test [4] and in [9] was “inactive” throughout.
With `N#Cc1ccccc1`, the outcome in test [1], in [5], in test [6], in [7] and in test [10] was inactive. For the same compound, the Potency entry in [3], in [4] and in test [9] was “inactive” each time.
For the compound `C[Si]1(C)O[Si](C)(C)O[Si](C)(C)O[Si](C)(C)O1`, the result in [2], in test [5], in test [6] and in test [7] was inactive. The Potency entry in test [3], in test [4] and in test [9] was “inactive” each time.
With `CN(C)c1ccc(O)c2c1C[C@H]1C[C@H]3[C@H](N(C)C)C(=O)C(C(N)=O)=C(O)[C@@]3(O)C(=O)C1=C2O`, the call in [2], in test [5] and in test [6] was inactive. For the same compound, the Potency result in test [3], in test [4] and in test [9] was “inactive” throughout.
Regarding `CC(=O)OCc1ccco1`, the outcome in test [2], in test [5], in test [6], in test [7] and in test [10] was inactive. Further, the Potency result in [3], in test [4] and in test [9] was “inactive” in each case.
`O=C(O)c1ccc(S(=O)(=O)N(Cl)Cl)cc1`: the compound was classed as inactive in test [1], in test [5], in test [6] and in [10]. In addition, the Potency entry in test [3], in test [4] and in test [9] was “inactive” each time.
Turning to `COc1ccc(N)c(C)c1`, the compound was called inactive in test [2], in [5], in [6], in test [7] and in [10]. Besides, the Potency entry in test [3], in [4] and in test [9] was “inactive” throughout.
Take `CNC(=S)N(C)C`: the result in [2], in [8], in test [5], in test [6], in [7] and in test [10] was inactive. For the same compound, the Potency result in [3], in test [4] and in test [9] was “inactive” each time.
For `OCc1ccccc1`, the compound was classed as inactive in test [2], in test [8], in [5], in [6], in test [7] and in test [10]. For the same compound, the Potency entry in test [3], in [4] and in test [9] was “inactive” throughout.
